We go through 40 molecules from PubChem BioAssay (NCATS).

A number with no mark means an inactive call. No rule for the calls is given here. Where only a bound is given, the exact number is not on record here.
Potency is read from the fitted curve at half-maximal effect.

In this test the test system is HIV-1 nucleocapsid protein NCp7 (binding to TG oligonucleotide). Briefly: HIV Nucleocapsid (AID 346).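 Also: potency is for inhibitors that block NC binding and lower polarization.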 The following applies: HIV-1 NC / fluorescein-TGTGTGTG probe, fluorescence polarization. As for the experimental part:
NCGC Assay Overview: HIV-1 nucleocapsid protein (HIV-1 NC) is a small (6.5 kDa) basic zinc-finger protein which participates in packaging of viral genomic RNA. The spacing and metal-chelating residues (3 Cys, 1 His) of the Cys-X2-Cys-X4-His-X4-Cys Zn fingers are conserved among all known retroviruses (J. Med. Chem. 1998, 41, 1371-1381). HIV-1 NC was assayed for its binding to the consensus sequence single-stranded 5'-TGTGTGTG. […] High salt was included to increase the stringency of binding and inhibitor screen. Reducing agents and zinc were present to stabilize the nucleocapsid zinc-finger protein.
NCGC Assay Protocol Summary: Buffer. Hepes pH 7.5, 250mM NaCl, 1uM ZnCl2. 0.004% polyethylene glycol 20000. TCEP (100 uM) and 2-Mercaptoethanol (5 mM), added fresh the day of the experiment. Reagents/Controls. 10 nM TG4xF only in columns 3 and 4 as negative control. 10 nM TG4xF/100 nM HIV-1 NC in columns 1, 2, 5-48. Titration of control compound NSC-13778 (from 20 mM, then 1:2) pin-transferred to column 2. Assay Steps. Two uL of reagents were dispensed to 1536-well Kalypsys black plates. The plates were centrifuged for 1 min at 1000 rpm. Compounds and controls (20 nL) were transferred via Kalypsys PinTool. The plates were incubated for 1 hr at room temperature, and then read on ViewLux (Perkin-Elmer). High-throughput CCD imager using fluorescein polarization filter set and 45 seconds exposure time.
`COc1ccc(Oc2ncc3nc(CCc4ccccc4)c(=O)n(C)c3n2)cc1`: the Potency is > 20 µM. For `COc1ccc(Oc2ncc3nc(-c4ccc(OC)cc4)c(=O)n(C)c3n2)cc1` the value was > 20 µM. Next, `CC(=O)NCCNc1nc(-c2c(C)noc2C)nc2ccccc12`: > 20 µM; `Cc1cnc(CNc2nc(-c3cccc(NS(C)(=O)=O)c3)nc3ccccc23)cn1`: > 20 µM; `N#Cc1cccc(-c2nc(NCc3cccnc3)c3ccccc3n2)c1`: > 20 µM. Consider `COc1ccccc1-c1cncnc1N1CCN(C)CC1`, for which the Potency is > 20 µM.

For the molecule `CN(C)c1ccc(-c2ccc3ncnc(N(C)Cc4ccco4)c3c2)cc1`, the Potency is > 20 µM. Turning to `CN1CCN(c2ncc3nc(-c4ccc(F)cc4)c(=O)n(C4CC4)c3n2)CC1`, the Potency was > 20 µM. Next, `COc1ccccc1CNc1nc(-c2ccc3c(c2)OCO3)nc2ccccc12`: > 20 µM; `COc1cccc(-c2nccc(NCc3ccccc3)n2)c1`: > 20 µM; `CN(C)Cc1ccccc1-c1ccc2ncnc(N3CCOCC3)c2c1`: > 20 µM.

For the molecule `Cc1noc(C)c1C(=O)N1CCC[C@@]2(CCN(Cc3nccs3)C2)C1`, the Potency is > 20 µM. As to `COCCn1c(=O)c(-c2cccs2)nc2cnc(N3CCN(C)CC3)nc21`, the Potency was > 20 µM.

In the case of `CS(=O)(=O)N1CCC2(CC1)CN(c1ncccn1)C2`, the Potency was > 20 µM.

With `CC(=O)NCCNc1nc(-c2ccc(C(=O)N(C)C)cc2)nc2ccccc12`, the Potency was > 20 µM.

As for `CN1CCC2(CC1)CCN(C(=O)c1cccc(F)c1)CC2`, the Potency was > 20 µM.

On to `Cc1noc(C)c1-c1ccc2ncnc(NCc3cccnc3)c2c1`, for which the Potency is > 20 µM. For `COc1ncc2nc(-c3ccc(Cl)cc3)c(=O)n(C)c2n1` the value was > 20 µM; for `Cc1ccccc1-c1cncnc1Nc1ccc(F)cc1`, > 20 µM; for `COc1ccc(C(=O)N2CCC3(CC2)CN(C(=O)NC(C)C)C3)cc1`, > 20 µM. `COCCn1c(=O)c(-c2ccc(OC)cc2)nc2cnc(N3CCNCC3)nc21`: the Potency was > 20 µM. For `N#Cc1ccc(CN2CC[C@@]3(CCCN(S(=O)(=O)c4ccccc4)C3)C2)cc1` the value was > 20 µM; for `Cc1noc(C)c1C(=O)N1CCC2(CC1)CCN(c1ccccn1)CC2`, > 20 µM. For `O=C(c1ccncc1)N1CCC2(CCN(Cc3cc(C(F)(F)F)cc(C(F)(F)F)c3)CC2)CC1` the value was > 20 µM. In the case of `Cc1ccccc1-c1ccc2ncnc(NCCN3CCOCC3)c2c1`, the Potency is > 20 µM.

As to `Cn1cc(-c2nc3cnc(Oc4ccccc4)nc3n(Cc3cccs3)c2=O)c2ccccc21`, the Potency was > 20 µM.

For `Cc1cnc(CNc2ncnc3ccc(-c4ccc(N(C)C)cc4)cc23)cn1`, the Potency is > 20 µM.

As for `CN1CCN(c2ncc3nc(-c4cccc(C#N)c4)c(=O)n(CCc4ccccc4)c3n2)CC1`, the Potency was > 20 µM. For `COc1ccc(CNc2ncncc2-c2ccccc2C)c(OC)c1` the value was > 20 µM; for `O=C(Nc1ccccc1)N1CCCC2(CCN(C(=O)c3cc(C(F)(F)F)cc(C(F)(F)F)c3)CC2)C1`, > 20 µM. For `Cn1cccc1C(=O)N1CCC[C@@]2(CCN(c3cccc(-c4ccccc4)c3)C2)C1` the value was > 20 µM; for `COCCn1c(=O)c(-c2ccccc2)nc2cnc(OCc3ccccc3)nc21`, > 20 µM; for `c1ccc(CNc2cc(-c3cccnc3)ncn2)cc1`, > 20 µM. For `CN(C)c1ncc2nc(-c3cccc(C#N)c3)c(=O)n(C)c2n1` the value was > 20 µM; for `CC(=O)NCCNc1ncnc2ccc(-c3cccc(NS(C)(=O)=O)c3)cc12`, > 20 µM. With `COc1ccc(-c2nc3cnc(OC)nc3n(CCC#N)c2=O)cc1`, the Potency is > 20 µM. For `N#Cc1cccc(-c2nc(NCCN3CCOCC3)c3ccccc3n2)c1` the value was > 20 µM; for `CCNc1ncc2ncc(=O)n(C[C@H]3CCCO3)c2n1`, > 20 µM; for `O=C(c1ccncc1)N1CCC[C@@]2(CCN(c3ncccn3)C2)C1`, > 20 µM. For `Cn1cc(-c2nc3cncnc3n(CCN)c2=O)c2ccccc21` the value was > 20 µM.
